For some of these results: Potency and affinity values are given separately. Active and inactive are the calls of the source. Unless noted, the rule behind the calls is not given here.
What was measured:
[1] = antimalarial activity against Dd2 strain (AID 2302;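 active = growth inhibition above 50% at the single 2 µM test dose, taken to imply half-maximal potency below 2 µM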;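 note: 0% = DMSO untreated growth and 100% = chloroquine plus artemisinin killed control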); details: P. falciparum Dd2 in RBCs, LDH growth readout, 72 h; at 2 µM; active compounds read high
[2] = HepG2 cytotoxicity, primary screen, cytotoxicity control for P. falciparum antimalarial project, cell-based, ATP luminescence (AID 2303;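 active = inhibition above 50%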;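 note: 0% = DMSO wells and 100% = digitonin-killed cells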); details: HepG2 viability, 24-48 h, at 10 µM, active compounds read high
[3] = target: L-lactate dehydrogenase (Plasmodium falciparum (isolate CDC / Honduras)) (UniProt Q27743); test: PfLDH activity inhibition – cell lysate, 3D7 strain, counter-screen for P. falciparum growth inhibition project (AID 2304);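 note: 0% = vehicle and 100% = reference inhibitor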; details: P. falciparum 3D7 crude extract, LDH APAD/NBT absorbance; at 2 µM; active compounds read high
L-lactate dehydrogenase (Plasmodium falciparum (isolate CDC / Honduras)), sequence (Q27743 whole entry, looked up): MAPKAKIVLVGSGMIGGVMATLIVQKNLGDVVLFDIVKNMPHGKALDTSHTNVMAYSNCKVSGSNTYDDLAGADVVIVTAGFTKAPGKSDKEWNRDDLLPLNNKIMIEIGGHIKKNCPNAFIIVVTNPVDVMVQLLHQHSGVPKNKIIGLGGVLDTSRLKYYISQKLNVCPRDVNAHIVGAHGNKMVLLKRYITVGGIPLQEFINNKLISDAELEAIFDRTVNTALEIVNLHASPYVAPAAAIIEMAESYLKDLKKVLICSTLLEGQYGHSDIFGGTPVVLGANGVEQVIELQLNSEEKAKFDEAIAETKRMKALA

[4] = inhibition of 3D7 malaria parasite growth – strain 3D7 (AID 2306);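 note: 0% = DMSO wells and 100% = chloroquine plus artemisinin control wells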; details: P. falciparum 3D7 erythrocytic growth, LDH absorbance, 72 h; at 2 µM; active compounds read high
[5] = target: Calcium-dependent protein kinase 1 (Plasmodium falciparum (isolate 3D7)) (UniProt P62344); test: PfCDPK1 kinase inhibitors, biochemical, TCAMS library (AID 1159585; cut-off not given, nearly all actives have IC50 up to about 0.98 µM;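 note: inhibitors leave more ATP so luminescence rises with inhibition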); details: recombinant PfCDPK1, Kinase-Glo ATP depletion luminescence
Calcium-dependent protein kinase 1 (Plasmodium falciparum (isolate 3D7)), sequence (P62344 whole entry, looked up): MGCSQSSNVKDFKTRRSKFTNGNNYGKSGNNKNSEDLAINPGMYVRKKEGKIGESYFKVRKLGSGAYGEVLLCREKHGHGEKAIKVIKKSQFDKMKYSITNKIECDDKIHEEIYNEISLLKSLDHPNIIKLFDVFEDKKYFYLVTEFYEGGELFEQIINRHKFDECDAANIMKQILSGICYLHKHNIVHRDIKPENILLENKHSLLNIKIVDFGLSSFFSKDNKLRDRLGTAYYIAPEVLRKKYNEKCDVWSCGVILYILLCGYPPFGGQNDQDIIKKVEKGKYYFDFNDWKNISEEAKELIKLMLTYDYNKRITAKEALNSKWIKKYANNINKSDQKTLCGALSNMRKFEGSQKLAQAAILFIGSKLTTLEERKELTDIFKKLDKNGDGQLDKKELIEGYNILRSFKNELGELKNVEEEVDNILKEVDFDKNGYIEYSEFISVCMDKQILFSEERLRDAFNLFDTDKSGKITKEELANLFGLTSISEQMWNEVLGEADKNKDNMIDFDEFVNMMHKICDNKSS

[6] = target: Plasmodium falciparum protein kinase 6 (PK6, PF3D7_1337100) (UniProt Q8IDW1); test: PfPK6 kinase inhibitors, biochemical, TCAMS library (AID 1159586); details: recombinant PfPK6, Kinase-Glo ATP depletion luminescence
Plasmodium falciparum protein kinase 6 (PK6, PF3D7_1337100), sequence (Q8IDW1 1-305): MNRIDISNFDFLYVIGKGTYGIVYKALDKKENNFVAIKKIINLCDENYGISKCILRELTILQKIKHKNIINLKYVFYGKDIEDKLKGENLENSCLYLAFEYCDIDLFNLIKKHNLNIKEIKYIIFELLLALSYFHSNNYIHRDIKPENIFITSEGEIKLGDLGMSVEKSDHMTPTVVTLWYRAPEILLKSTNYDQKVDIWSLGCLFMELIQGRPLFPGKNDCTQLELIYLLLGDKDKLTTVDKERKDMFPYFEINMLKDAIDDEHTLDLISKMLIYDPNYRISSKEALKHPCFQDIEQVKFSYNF

[7] = target: Protein kinase 7 (PK7), Plasmodium falciparum 3D7 (PF3D7_0213400) (UniProt Q7YTF7); test: inhibition of Plasmodium PK7 catalytic activity – biochemical, TCAMS antimalarial set, Kinase-Glo luminescence (AID 1159587); details: recombinant PfPK7, Kinase-Glo ATP depletion luminescence
Protein kinase 7 (PK7), Plasmodium falciparum 3D7 (PF3D7_0213400), sequence (Q7YTF7 1-343): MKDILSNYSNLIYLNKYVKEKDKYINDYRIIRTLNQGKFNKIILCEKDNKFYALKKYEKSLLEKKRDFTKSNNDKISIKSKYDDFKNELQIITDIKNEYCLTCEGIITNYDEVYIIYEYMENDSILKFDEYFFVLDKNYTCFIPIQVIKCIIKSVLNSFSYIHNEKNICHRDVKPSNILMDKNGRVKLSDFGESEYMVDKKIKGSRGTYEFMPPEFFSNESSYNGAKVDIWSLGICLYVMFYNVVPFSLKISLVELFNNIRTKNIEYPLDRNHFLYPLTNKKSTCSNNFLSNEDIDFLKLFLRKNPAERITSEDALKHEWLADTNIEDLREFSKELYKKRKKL

[8] = target: Calcium-dependent protein kinase 4 (Plasmodium falciparum (isolate 3D7)) (UniProt Q8IBS5); test: PfCDPK4 kinase inhibitors, biochemical, TCAMS library (AID 1159588; cut-off not given, nearly all actives have IC50 up to about 0.91 µM); details: recombinant PfCDPK4, Kinase-Glo ATP depletion luminescence
Calcium-dependent protein kinase 4 (Plasmodium falciparum (isolate 3D7)), sequence (Q8IBS5 whole entry, looked up): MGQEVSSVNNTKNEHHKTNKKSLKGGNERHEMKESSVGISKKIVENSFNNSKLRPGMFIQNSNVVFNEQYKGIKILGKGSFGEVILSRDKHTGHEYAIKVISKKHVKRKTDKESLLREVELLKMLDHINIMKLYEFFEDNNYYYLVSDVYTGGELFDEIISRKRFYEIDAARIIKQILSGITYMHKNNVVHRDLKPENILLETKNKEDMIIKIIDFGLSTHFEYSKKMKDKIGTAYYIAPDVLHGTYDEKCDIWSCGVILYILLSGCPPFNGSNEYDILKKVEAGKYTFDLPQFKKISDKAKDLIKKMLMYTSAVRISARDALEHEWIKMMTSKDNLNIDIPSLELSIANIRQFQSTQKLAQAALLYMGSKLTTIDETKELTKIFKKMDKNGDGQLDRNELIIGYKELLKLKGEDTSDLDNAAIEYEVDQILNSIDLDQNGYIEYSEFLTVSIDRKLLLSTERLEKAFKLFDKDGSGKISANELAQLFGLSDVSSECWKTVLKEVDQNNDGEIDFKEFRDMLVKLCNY

Cc1cc(=O)c(-c2ccc(Oc3cccc(OC(F)(F)F)c3)cc2)c(C)[nH]1
active: growth inhibition [1] 96% | growth inhibition [4] 97%
inactive: inhibition [2] 13% | inhibition [3] -5% | outcome [5] | outcome [6] | outcome [7] | outcome [8]

CC(=O)Nc1ccc(CN(C)C2CCN(c3cc(NC(=O)c4cccc(C)c4)ccn3)CC2)cc1
inactive: growth inhibition [1] 13% | inhibition [2] -2% | inhibition [3] -1% | outcome [5] | outcome [6] | outcome [7] | outcome [8]
active: growth inhibition [4] 94%

COc1cc2nc(N3CCC(NC(=O)c4cccc(N(C)C)c4)CC3)nc(N)c2cc1OC
active: growth inhibition [4] 98%
inactive: growth inhibition [1] 0% | inhibition [2] 6% | inhibition [3] 1% | outcome [5] | outcome [6] | outcome [7] | outcome [8]

O=C(O)/C=C/c1cccc(F)c1F
active: inhibition [2] 58% | growth inhibition [4] 96%
inactive: growth inhibition [1] 1% | inhibition [3] -1% | outcome [5] | outcome [6] | outcome [7] | outcome [8]

CNCc1ccc(-c2ccc3ccnc(N)c3c2)cc1
inactive: inhibition [2] 46% | inhibition [3] 5% | outcome [5] | outcome [6] | outcome [7] | outcome [8]
active: growth inhibition [1] 98% | growth inhibition [4] 94%

COc1ccc2ccc(F)c(CCN3CCC(NCc4cc5c(cn4)OCCO5)CC3)c2n1
active: growth inhibition [4] 96%
inactive: growth inhibition [1] 36% | inhibition [2] 15% | inhibition [3] 3% | outcome [5] | outcome [6] | outcome [7] | outcome [8]

Oc1ccc(Br)cc1-c1nc2ccc(Cl)cc2nc1-c1cc(Br)ccc1O
inactive: inhibition [2] -4% | inhibition [3] 5% | outcome [5] | outcome [6] | outcome [7] | outcome [8]
active: growth inhibition [1] 64% | growth inhibition [4] 100%

CC(=O)Nc1nc(C(=O)Nc2ccc(-c3cccc(-c4nc5ccccc5[nH]4)c3)cc2)cs1
inactive: inhibition [3] -10% | outcome [5] | outcome [6] | outcome [7] | outcome [8]
active: growth inhibition [1] 83% | inhibition [2] 68% | growth inhibition [4] 99%

COc1ccc(-n2ccnc2SCC(=O)Nc2cc(Cl)ccc2OC)c(OC)c1
active: growth inhibition [1] 92% | growth inhibition [4] 96%
inactive: inhibition [2] -3% | inhibition [3] -8% | outcome [5] | outcome [6] | outcome [7] | outcome [8]

CCOC(=O)c1cc(C(=O)NCCCCN2CCC(c3ccc4c(c3OC)CCCC4)CC2)ccc1-c1ccc(C(F)(F)F)cc1
inactive: inhibition [3] -3% | outcome [5] | outcome [6] | outcome [7] | outcome [8]
active: growth inhibition [1] 60% | inhibition [2] 100% | growth inhibition [4] 101%

CC(=O)C1=NN(c2ccc(Cl)cc2)C(c2cccs2)N1c1ccccc1 (stereo not drawn)
active: growth inhibition [1] 70% | growth inhibition [4] 88%
inactive: inhibition [2] -3% | inhibition [3] 3% | outcome [5] | outcome [6] | outcome [7] | outcome [8]

CCCN(CCC)C(=O)c1cc(C(=O)N[C@@H](Cc2ccccc2)[C@H](O)CNCc2cccc(C(F)(F)F)c2)cc(N2CCCCS2(=O)=O)c1
active: growth inhibition [1] 74% | growth inhibition [4] 99%
inactive: inhibition [2] -5% | inhibition [3] 3% | outcome [5] | outcome [6] | outcome [7] | outcome [8]

Clc1ccc(CCNCCCCCCNCCc2ccc3c(c2)OCO3)cc1
active: growth inhibition [4] 91%
inactive: growth inhibition [1] 11% | inhibition [2] 23% | inhibition [3] 7% | outcome [5] | outcome [6] | outcome [7] | outcome [8]

CC(C)(C)OC(=O)N1CCN(c2ccccc2NC(=O)c2cccc(C(F)(F)F)c2Oc2ccc(F)cc2)CC1
active: growth inhibition [4] 100%
inactive: growth inhibition [1] 9% | inhibition [2] 3% | inhibition [3] -8% | outcome [5] | outcome [6] | outcome [7] | outcome [8]

Cc1c(Cc2ccccc2)c(=O)oc2c(C)c3c(cc12)CN(CC(C)c1ccccc1)CO3 (stereo not drawn)
active: growth inhibition [1] 98% | growth inhibition [4] 98%
inactive: inhibition [2] 1% | inhibition [3] -1% | outcome [5] | outcome [6] | outcome [7] | outcome [8]

CCCCc1ccc(C(=O)Nc2ccc3nc(N4CCN(CC)CC4)cc(C)c3c2)cc1
inactive: growth inhibition [1] 13% | inhibition [2] 32% | inhibition [3] 4% | outcome [5] | outcome [6] | outcome [7] | outcome [8]
active: growth inhibition [4] 91%

C=CCC(C)n1ncc2c3c(N)nc(N)nc3ccc21 (stereo not drawn)
inactive: inhibition [3] -3% | outcome [5] | outcome [6] | outcome [7] | outcome [8]
active: growth inhibition [1] 95% | inhibition [2] 66% | growth inhibition [4] 93%

CCCc1ccc(S(=O)(=O)Nc2ccc3c(c2)CCC3)cc1
active: growth inhibition [4] 96%
inactive: growth inhibition [1] -1% | inhibition [2] 8% | inhibition [3] 1% | outcome [5] | outcome [6] | outcome [7] | outcome [8]

C=C(C)C1CC=C(CN2CCCC(n3ccc4cc(NC(=O)c5ccco5)ccc43)CC2)CC1 (stereo not drawn)
inactive: inhibition [2] 13% | inhibition [3] 1% | outcome [5] | outcome [6] | outcome [7] | outcome [8]
active: growth inhibition [1] 95% | growth inhibition [4] 90%

O=C(Cc1cccc(OCCCN(Cc2cccc(C(F)(F)F)c2Cl)CC(c2ccccc2)c2ccccc2)c1)NCc1ccco1
inactive: inhibition [2] 2% | inhibition [3] -6% | outcome [5] | outcome [6] | outcome [7] | outcome [8]
active: growth inhibition [1] 84% | growth inhibition [4] 94%

COc1ccc(CNC2CCN(C)CC2)cc1-c1cccc(S(=O)(=O)NCc2ccccc2)c1
inactive: growth inhibition [1] 7% | inhibition [2] 43% | inhibition [3] -1% | outcome [5] | outcome [6] | outcome [7] | outcome [8]
active: growth inhibition [4] 101%

Cc1ccc(-c2ccc(Cl)cc2Oc2cnc(N)nc2N)o1
active: growth inhibition [4] 102%
inactive: growth inhibition [1] 3% | inhibition [2] 15% | inhibition [3] -2% | outcome [5] | outcome [6] | outcome [7] | outcome [8]

c1cc(CN2CCN(c3ccncc3)CC2)cc(-c2cccc(-c3nc4ccccc4[nH]3)c2)c1
inactive: inhibition [2] 35% | inhibition [3] 3% | outcome [5] | outcome [6] | outcome [7] | outcome [8]
active: growth inhibition [1] 98% | growth inhibition [4] 102%

CCOC(=O)C1=C(C)NC(Cn2ccnc2)=C(C(=O)OCC)C1c1ccc(C(C)(C)C)cc1 (stereo not drawn)
active: growth inhibition [4] 100%
inactive: growth inhibition [1] 33% | inhibition [2] 8% | inhibition [3] -10% | outcome [5] | outcome [6] | outcome [7] | outcome [8]

O=c1ccc2ncc(Cl)c3c2n1CC3CN1CCC(NCc2cc3c(cn2)OCCO3)CC1 (stereo not drawn)
active: growth inhibition [4] 96%
inactive: growth inhibition [1] 29% | inhibition [2] 27% | inhibition [3] -2% | outcome [5] | outcome [6] | outcome [7] | outcome [8]

c1ccc2c(Nc3ccc(Cc4ccc(Nc5c6ccccc6nc6ccccc56)cc4)cc3)c3ccccc3nc2c1
active: growth inhibition [1] 101% | inhibition [2] 93% | growth inhibition [4] 101%
inactive: inhibition [3] 7% | outcome [5] | outcome [6] | outcome [7] | outcome [8]

O=c1ccc2ccc(F)cc2n1CCN1CCC(NCc2ccc(-c3ccccn3)s2)CC1
active: growth inhibition [4] 98%
inactive: growth inhibition [1] 30% | inhibition [2] -12% | inhibition [3] -1% | outcome [5] | outcome [6] | outcome [7] | outcome [8]

COc1cc2nc(N3CCC(CNC(=O)/C=C/c4ccccc4F)CC3)nc(N)c2cc1OC
active: growth inhibition [1] 88% | growth inhibition [4] 100%
inactive: inhibition [2] -4% | inhibition [3] 5% | outcome [5] | outcome [6] | outcome [7] | outcome [8]

CC(=O)N(C)C1CCN(Cc2ccc(-c3ccc(-c4nc5ccc(F)cc5[nH]4)s3)cc2)C1 (stereo not drawn)
active: growth inhibition [4] 98%
inactive: growth inhibition [1] 22% | inhibition [2] 46% | inhibition [3] 1% | outcome [5] | outcome [6] | outcome [7] | outcome [8]

COc1ccc2nccc([C@@H](O)CN3CCC(NCc4cc5ccccc5[nH]4)CC3)c2c1
active: inhibition [2] 75% | growth inhibition [4] 92%
inactive: growth inhibition [1] 41% | inhibition [3] 4% | outcome [5] | outcome [6] | outcome [7] | outcome [8]

COc1cc(O)c2c(=O)c(OC)c(-c3cccc(Cl)c3OC3O[C@H](CO)[C@@H](O)[C@H](O)[C@H]3O)oc2c1OC (stereo partly drawn)
active: growth inhibition [4] 101%
inactive: growth inhibition [1] 6% | inhibition [2] 16% | inhibition [3] -2% | outcome [5] | outcome [6] | outcome [7] | outcome [8]

CCCNC[C@@H](O)[C@H](Cc1ccccc1)NC(=O)c1cc(NCC)cc(N2CCCCS2(=O)=O)c1
active: growth inhibition [1] 74% | growth inhibition [4] 97%
inactive: inhibition [2] 0% | inhibition [3] -3% | outcome [5] | outcome [6] | outcome [7] | outcome [8]

COC(=O)c1cccc(NC(=O)NC2CCN(c3ccnc(Nc4ccc(F)cc4)n3)C2)c1 (stereo not drawn)
inactive: inhibition [2] 5% | inhibition [3] 3% | outcome [5] | outcome [6] | outcome [7] | outcome [8]
active: growth inhibition [1] 83% | growth inhibition [4] 100%

CN1CCN(C(C(=O)NCc2cc(Cl)cc(Cl)c2)c2ccc(Nc3cccc(C(F)(F)F)c3)cc2)CC1 (stereo not drawn)
inactive: inhibition [2] 49% | inhibition [3] 5% | outcome [5] | outcome [6] | outcome [7] | outcome [8]
active: growth inhibition [1] 98% | growth inhibition [4] 85%

CN1CCN(c2ccnc3ccc(NC(=O)Nc4cccc(C#N)c4)cc23)CC1
active: growth inhibition [1] 96% | growth inhibition [4] 99%
inactive: inhibition [2] 11% | inhibition [3] -1% | outcome [5] | outcome [6] | outcome [7] | outcome [8]

C[C@@H](C(=O)N1CCOCC1)N1CC[C@H](NS(=O)(=O)c2ccc3ccnc(N)c3c2)C1=O
active: growth inhibition [1] 61% | growth inhibition [4] 84%
inactive: inhibition [2] -6% | inhibition [3] -4% | outcome [5] | outcome [6] | outcome [7] | outcome [8]

CCN(CCCN1CCCCC1)c1cc(C)nc(Nc2ccc(C)cc2Br)n1
active: growth inhibition [4] 95%
inactive: growth inhibition [1] 27% | inhibition [2] 49% | inhibition [3] 3% | outcome [5] | outcome [6] | outcome [7] | outcome [8]

COc1ccc(-c2csc3ncnc(Cl)c23)cc1OC
inactive: inhibition [2] -25% | inhibition [3] 4% | outcome [5] | outcome [6] | outcome [7] | outcome [8]
active: growth inhibition [1] 84% | growth inhibition [4] 93%

N#Cc1ccc2[nH]cc(CN3CCC4(CC3)CN(CCNCc3ccccc3)C(=O)O4)c2c1
inactive: growth inhibition [1] 0% | inhibition [2] -5% | inhibition [3] -1% | outcome [5] | outcome [6] | outcome [7] | outcome [8]
active: growth inhibition [4] 100%

COc1cccc(O)c1CN1CCC2(CCCN(Cc3ccc(F)cc3)C2)C1 (stereo not drawn)
active: growth inhibition [1] 72% | growth inhibition [4] 98%
inactive: inhibition [2] 21% | inhibition [3] 1% | outcome [5] | outcome [6] | outcome [7] | outcome [8]

COc1ccc2nc(N(CCCn3ccnc3)C(=O)C=Cc3cccs3)sc2c1
active: growth inhibition [4] 92%
inactive: growth inhibition [1] 26% | inhibition [2] 8% | inhibition [3] -3% | outcome [5] | outcome [6] | outcome [7] | outcome [8]

From PubChem BioAssay
